Compound activity (PubChem)
GC-B act: human GC-B receptor activators, primary screen, HEK293 GC-B cells, cGMP TR-FRET, EC30 CNP; Atrial natriuretic peptide receptor 2 (Homo sapiens), P20594; 0% at EC30 CNP, 100% saturating CNP; activation, % at 10 µM; 0.11% of 370,000 active; AID 1920062, 2024;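 active = activation at 10 µM reaching about 35% in either raw or pattern-adjusted values, limit read from the data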
Target sequence (P20594 whole entry, looked up): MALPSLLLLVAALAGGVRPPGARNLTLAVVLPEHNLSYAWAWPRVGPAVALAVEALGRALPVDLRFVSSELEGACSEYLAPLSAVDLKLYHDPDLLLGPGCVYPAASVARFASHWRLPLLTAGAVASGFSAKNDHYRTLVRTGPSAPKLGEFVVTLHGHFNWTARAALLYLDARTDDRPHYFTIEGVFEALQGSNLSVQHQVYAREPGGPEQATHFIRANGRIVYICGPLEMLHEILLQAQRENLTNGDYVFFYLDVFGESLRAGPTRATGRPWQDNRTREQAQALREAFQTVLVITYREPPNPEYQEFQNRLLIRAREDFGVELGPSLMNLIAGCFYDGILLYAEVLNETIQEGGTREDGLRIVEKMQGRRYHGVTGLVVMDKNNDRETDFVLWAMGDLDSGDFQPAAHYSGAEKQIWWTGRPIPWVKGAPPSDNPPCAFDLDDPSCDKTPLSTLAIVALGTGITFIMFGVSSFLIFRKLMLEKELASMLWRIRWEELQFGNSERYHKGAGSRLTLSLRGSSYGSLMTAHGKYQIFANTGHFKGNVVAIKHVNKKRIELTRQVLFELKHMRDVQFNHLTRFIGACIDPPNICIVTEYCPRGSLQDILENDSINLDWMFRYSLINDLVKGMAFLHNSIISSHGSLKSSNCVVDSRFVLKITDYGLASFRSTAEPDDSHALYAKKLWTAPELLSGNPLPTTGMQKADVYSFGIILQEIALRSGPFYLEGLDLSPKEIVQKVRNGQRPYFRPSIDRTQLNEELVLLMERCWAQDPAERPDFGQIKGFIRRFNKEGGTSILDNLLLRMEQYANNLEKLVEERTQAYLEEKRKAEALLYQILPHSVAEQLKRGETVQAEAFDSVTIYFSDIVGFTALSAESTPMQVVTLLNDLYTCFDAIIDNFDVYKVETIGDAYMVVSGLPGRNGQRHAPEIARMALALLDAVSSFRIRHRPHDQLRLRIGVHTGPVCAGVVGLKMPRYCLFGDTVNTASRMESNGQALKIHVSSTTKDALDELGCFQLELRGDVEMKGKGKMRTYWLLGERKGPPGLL
Dyrk1A ADPGlo: rat Dyrk1A kinase inhibitors, primary screen, biochemical, single point, plate reader | Dual specificity tyrosine-phosphorylation-regulated kinase 1A (Rattus norvegicus), Q63470 | ADP-Glo luminescence, NFATc1 peptide | inhibition, % at 12.5 µM | 0.43% of 310,000 active | AID 504441, 2011; in the data active = inhibition above about 50%;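 also: plate controls were vehicle with enzyme for no effect and no enzyme for full effect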
HSF-1 act: HSF-1 activators, primary screen, NIH3T3-HGL cells, MG132 stress, luminescence, single point | activation, % at 9 µM | 1.7% of 300,000 active | NIH3T3-HGL HSF-1 luciferase reporter, 8 h; 100% = twice DMSO control signal;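 active = mean replicate activation of at least 50% with a set share of replicates each reaching 50%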;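 also: 0% = median of the neutral control wells and 100% = twice that signal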
NPR1 activator: GC-A stimulated cGMP production enhancers – HEK293 GC-A cells, cGMP TR-FRET, EC30 ANP, primary screen. 0.14% of 370,000 active. Atrial natriuretic peptide receptor 1 (Homo sapiens), P16066. AID 1671463, 2021. 0% at EC30 ANP, 100% saturating ANP. activation, % at 10 µM; in the data active = activation above about 40%
aDG glyco up: activators of alpha-DG glycosylation, primary screen, uHTS, Pro5-aDG cells, AlphaScreen; alpha-DG glycosylation AlphaScreen (IIH6); 0% Pro5, 100% B10-LARGE cell signal; activation, % at 10 µM; 0.22% of 360,000 active;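 active = activation of at least 8% versus controls, or a plate z-score of at least 8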;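 also: Pro5 are CHO cells carrying HIG-tagged alpha-DG that lacks glycosylation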
HSF1 inhib: HSF1 inhibitors in luciferase reporter cells, primary screen, cell-based, NIH3T3, luminescence; NIH3T3-HGL HSE-luciferase, MG132-induced, luminescence 8 h; stronger effect = lower value; 0.77% of 300,000 active; activity change, negative = inhibition, % at 7.5 µM (by protocol);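 active = more than half of replicate wells show activity change below -50%, luminescence cut by over half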;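 also: luciferase reports HSF-1 transcriptional activity via heat shock element; 0% = median of DMSO wells and -100% = zero luminescence signal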
Active calls of the source: *; ? = inconclusive; nt = no result shown. Only some compounds are listed: those with a hit (about 2.5% of all), similar ones and a draw of the others.

SMILES	GC-B act	Dyrk1A ADPGlo	HSF-1 act	NPR1 activator	aDG glyco up	HSF1 inhib
Cn1c(=O)cc(OCC(=O)NC2CCCCC2)c2ccccc21	2.8	-4.0	1.7	3.3	-0.1	-0.4
COc1cccc(CNc2nc(-c3cccnc3)nc3ccccc23)c1	23.6	26.0	69.5*	21.5	0.1	21.8
COC(=O)c1ccc(CSc2nc3ccccc3o2)cc1	-2.0	0.6	43.9	6.6	0.2	13.7
O=C(Nc1ccc(S(=O)(=O)NC2=NCCCCC2)cc1)c1cccs1	-6.1	-4.2	nt	-1.9	0.3	nt
COc1ccc(/C=C/C(=O)c2c(C)nc3ccccn23)cc1	6.6	1.1	62.9*	0.9	-0.3	30.9
CCOc1cccc(/C=C2\NC(=S)N(c3ccccc3)C2=O)c1O	0.5	3.4	102.1*	-1.8	-0.1	81.9
O=C(O)CCC(=O)N1CCc2cc(S(=O)(=O)NCc3ccc(Cl)cc3)ccc21	4.9	4.2	5.4	-1.7	-0.1	-2.5
CN(C)S(=O)(=O)c1cccc(NC(=O)c2ccc(OC(F)(F)F)cc2)c1	3.6	9.0	-3.6	0.8	1.5	-7.4
CCOC(=O)N1CCN(C(=O)c2ccc3c(=O)n(-c4ccc(OC)cc4)c(=S)[nH]c3c2)CC1	-3.7	2.8	51.6*	-4.4	0.1	5.9
Cn1cccc1C(=O)NNC(=O)c1ccccc1Br	0.4	-1.2	28.5	2.0	-0.1	14.5
CCC(=O)C1CCCN(C(=O)CCc2nnc(C3(c4ccc(Cl)cc4)CCC3)o2)C1 (stereo unspecified)	-2.5	5.3	40.5	-0.6	0.0	31.0
CNCc1c(OCc2ccccc2F)ccc2ccccc12	-5.8	4.7	-76.2	-25.2	0.8	-71.2*
CCOc1ccc(OCCC(=O)N2CCN(S(=O)(=O)c3ccc(F)cc3)CC2)cc1	0.7	-1.9	-5.3	4.3	0.5	-0.6
O=C(NCCc1c[nH]c2ccccc12)c1ccc(Cl)cc1	-4.2	14.5	58.8*	-4.7	0.6	34.8
COc1ccc(NC(=S)Nc2ccc(Oc3ccccc3)cc2)cc1	3.0	2.4	-68.3	7.0	-0.1	-64.7*
COc1ccc(/C=C2\SC(=Nc3ccccc3Cl)NC2=O)c(OC)c1	-9.2	nt	nt	2.2	-0.4	nt
Cc1nccn1CC(=O)N/N=C/c1c[nH]c2ccccc12	-2.0	0.9	24.5	-1.7	-0.2	11.5
OC[C@@H]1CN(Cc2ccco2)C[C@H](n2cnc3c(NC4CCC4)ncnc32)O1	3.2	nt	nt	0.4	-0.2	nt
O=C(CCCC(=O)c1ccc(F)cc1)c1ccc(F)cc1	0.3	-2.9	81.4*	0.7	0.0	50.3
CC(Sc1nc2ccccc2s1)C(=O)N(C)Cc1ccccc1 (stereo unspecified)	-5.6	-0.1	2.9	-3.2	0.2	-4.7
c1ccc2c(c1)NC1(CCCC1)n1c-2nc2ccccc21	3.0	20.1	5.6	7.1	0.9	-9.3
O=C(/C=C/Nc1ccc(F)cc1F)c1cccs1	-7.2	5.5	77.0*	6.2	-0.3	29.8
NC(=O)Cc1ccc(C(=O)c2ccc(Cl)cc2)s1	-1.6	-1.1	-72.4	6.6	-0.1	-63.8*
COc1ccc(NC(=O)CCSc2ccc(C)cc2)cc1	1.4	-1.2	7.5	-1.7	0.6	-5.7
Cc1cc(C)n(-c2nc3ccccc3s2)n1	0.8	-5.1	-88.0	-6.6	-0.4	-84.2*
SMILES	GC-B act	Dyrk1A ADPGlo	HSF-1 act	NPR1 activator	aDG glyco up	HSF1 inhib
O=C(/C=C/c1ccccc1[N+](=O)[O-])N1CCc2ccccc2C1	-2.6	7.2	28.9	-3.4	-0.1	14.9
O=C(NCc1nnc(SCc2ccc(F)cc2)n1-c1ccccc1)C12CC3CC(CC(C3)C1)C2	-4.3	-0.2	62.1*	-2.5	0.5	31.2
COc1ccc(/C(N)=N/OC(=O)CCc2ccccc2)cc1OC	4.5	19.0	28.4	2.4	-0.1	20.4
COC(=O)CCc1c(COC(C)=O)[nH]c(C(=O)OCc2ccccc2)c1C	16.0	10.5	-50.2	4.7	-0.1	-35.2
COC(=O)[C@]1(C)N[C@H](c2ccc(-c3ccc(F)cc3)cc2)[C@@H]2C(=O)N(C)C(=O)[C@@H]21	-1.6	3.4	-7.8	6.8	0.1	-10.0
Cc1ccccc1CN1CCN(C(=O)c2ccc(F)cc2)CC1	1.3	-4.9	-70.3	0.3	-0.1	-62.8*
O=C(NC(=S)Nc1ccccc1C(F)(F)F)c1ccccc1F	-2.2	4.9	76.1*	0.2	0.2	30.7
Cc1nc(C/C(=N\N)c2ccc(O)cc2O)cs1	-3.4	1.9	15.3	-3.4	0.1	7.3
Cc1ccc(NC(=O)c2cc3ccccc3oc2=O)cc1S(=O)(=O)N(C)C	nt	-5.0	-90.7	nt	0.0	-89.3*
O=C(OCc1ccc(Br)cc1)c1cnc(Cl)c(Cl)c1	-3.6	-5.9	30.6	14.9	-0.1	20.1
COc1ccc(C(=O)Nc2ccccc2C(=O)N/N=C/c2cccc3ccccc23)cc1	-3.2	9.3	-76.3	-7.6	-0.5	-71.8*
Cc1ccccc1/C=N/N=C1/NC(=O)CCS1	-2.1	nt	17.2	20.1	-0.1	1.6
Cc1cc(=O)n2c(C(=O)Nc3ccc(C(=O)OC(C)C)cc3)c(C(=O)Nc3ccccc3)sc2n1	-5.3	-4.0	12.9	4.3	-0.6	16.9
COc1ccc(C2CC(c3cccs3)=NN2C(=O)CCl)cc1OC (stereo unspecified)	4.7	2.6	?	1.6	0.4	35.9
CCC(=O)Nc1nnc(/C=C/c2ccccc2)s1	-5.8	1.1	25.0	-21.6	0.0	-0.7
COc1ccc(-c2noc(CCC(=O)N3CCC(c4cc(C)ccc4C)CC3)n2)cc1	-1.9	2.8	nt	-6.7	-0.4	nt
Cc1ccc(C(C(=O)NC2CCCCC2)N(Cc2cccnc2)C(=O)c2csnn2)cc1 (stereo unspecified)	-1.7	-4.4	11.3	-3.5	0.0	1.1
Cc1ccc(NC(=S)N(CCCN2CCOCC2)Cc2cccs2)c(C)c1	-2.5	-6.9	1.9	-0.4	-0.1	-0.7
O=C(NC1CCCCC1)C1CCCN1S(=O)(=O)c1cccc2nsnc12 (stereo unspecified)	4.6	-1.9	53.8*	4.8	-0.1	8.0
COc1ccccc1CNC(=O)c1cc(-c2ccc(F)cc2OC)n[nH]1	6.9	nt	nt	6.0	0.4	nt
